# Experimental data published in the supplement of paper PMC10127200.
# Where a name gives a salt, the structure may show the parent alone.
# Test system: 786-O
# Assay: Euclidean distance of Cell Painting phenotypic profile (signed KS, 77 features) to DMSO centroid (dimensionless distance); 5 or 10 uM (library dependent); higher = stronger phenotypic change vs DMSO (phenoactivity)
# Conditions: 48 h
# Summary of the method: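 Harmony extracted 77 features from 20X confocal images (9 fields/well) of stained cells, scoring each as a signed Kolmogorov-Smirnov statistic against same-plate vehicle wells. The cells, five cancer lines and a healthy fibroblast line, had received library compounds for 48 h at 10 or 5 uM depending on library, with 0.1% DMSO final. Phenoactivity is the Euclidean distance from each plate-position-corrected, correlation-weighted, top-dose replicate-averaged profile to the median vehicle profile.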
row,Structure (SMILES),Euclidean distance
1,COc1nc(C)nc(Cl)c1NC1=NCCN1 [Moxonidine],1.15
2,CO[C@H]1C[C@@H]2CC[C@@H](C)[C@@](O)(O2)C(=O)C(=O)N2CCCC[C@H]2C(=O)O[C@H]([C@H](C)C[C@@H]2CC[C@H](n3cnnn3)[C@H](OC)C2)CC(=O)[C@H](C)/C=C(\C)[C@@H](O)[C@@H](OC)C(=O)[C@H](C)C[C@H](C)/C=C/C=C/C=C/1C [Zotarolimus(ABT-578)],2.27
3,N#CC(c1ccnc(OCc2ccc(CN3CCOCC3)cc2)n1)c1nc2ccccc2s1 (centres undefined) [Bentamapimod],1.54
4,CC(N/C(=N\C#N)Nc1ccncc1)C(C)(C)C (centres undefined) [Pinacidil],1.01
5,CN1CCN2c3ncccc3Cc3ccccc3C2C1 (centres undefined) [Mirtazapine],0.981
6,Cc1cn([C@H]2C=C[C@@H](CO)O2)c(=O)[nH]c1=O [Stavudine (d4T)],1.64
7,CN1CCC(NC(=O)c2cc(-c3c(O)cc(O)cc3Oc3ccc([N+](=O)[O-])cc3)on2)CC1,2.95
8,CN1[C@@H]2CC[C@H]1C[C@@H](OC(=O)c1c[nH]c3ccccc13)C2 [Tropisetron],1.17
9,Cc1cc(C)cc(OCC2CNC(=O)O2)c1 (centres undefined) [Metaxalone],0.96
10,O=C(Nc1ccc(Cl)cc1)Nc1ccc(Cl)c(Cl)c1 [Triclocarban],2.18
11,CC1(C)O[C@H]2CC(=O)OC[C@]23[C@H]2CC[C@@]4(C)[C@H](c5ccoc5)OC(=O)[C@H]5O[C@]54[C@]2(C)C(=O)C[C@@H]13 [Limonin],0.804
12,CN1CCC(=C2c3ccccc3C=Cc3ccccc32)CC1 [Cyproheptadine hydrochloride],0.781
13,CC1(C)S[C@@H]2[C@H](NC(=O)[C@H](N)c3ccc(O)cc3)C(=O)N2[C@H]1C(=O)O [Amoxicillin trihydrate],0.875
14,Oc1ccc(C2CNCCc3c2cc(O)c(O)c3Cl)cc1 (centres undefined) [Fenoldopam mesylate],1.43
15,O=C1NC(=O)/C(=C/c2cccc(C(F)(F)F)c2)S1,1.83
16,O=C(O)CNC(=O)c1ncc(-c2cccc(Cl)c2)cc1O [Vadadustat],1.08
17,CCOC(=O)[C@H](CCc1ccccc1)N[C@@H](C)C(=O)N1Cc2cc(OC)c(OC)cc2C[C@H]1C(=O)O [Moexipril HCl],1.48
18,CCCC(=O)O[C@]1(C(=O)CCl)[C@H](C)C[C@@H]2[C@@H]3CCC4=CC(=O)C=C[C@]4(C)[C@]3(F)C(=O)C[C@@]21C [clobetasone butyrate],1.53
19,Oc1ccc(OCc2ccccc2)cc1 [Monobenzone],2.36
20,O=C(Nc1ccncc1)c1cc([N+](=O)[O-])ccc1Cl,1.2

row,Structure (SMILES),Euclidean distance
1,CN(C)C[C@@H]1CCn2cc(c3ccccc32)C2=C(C(=O)NC2=O)c2cn(c3ccccc23)CCO1,3.81
2,Cc1cc(Nc2ncnc3ccc(-c4ccc(CNCCS(C)(=O)=O)o4)cc23)ccc1Oc1ccn2ncnc2c1 [HER2-Inhibitor-1],1.06
3,CC(C)(C)C(=O)Oc1ccc(S(=O)(=O)Nc2ccccc2C(=O)NCC(=O)O)cc1 [Sivelestat (ONO-5046)],0.847
4,Cc1cc(OCCCS(C)(=O)=O)cc(C)c1-c1cccc(COc2ccc3c(c2)OC[C@H]3CC(=O)O)c1,1.05
5,COc1cc2c(cc1OC)CN(CCc1ccc(NC(=O)c3cc(OC)c(OC)cc3NC(=O)c3cnc4ccccc4c3)cc1)CC2 [Tariquidar],0.987
6,COc1nccnc1NS(=O)(=O)c1ccc(N)cc1 [Sulfalene(SMPZ)],0.789
7,CC(=O)O[C@@]12CO[C@@H]1C[C@H](O)[C@@]1(C)C(=O)[C@H](O)C3=C(C)[C@@H](OC(=O)[C@H](O)[C@@H](NC(=O)OC(C)(C)C)c4ccccc4)C[C@@](O)([C@@H](OC(=O)c4ccccc4)[C@H]21)C3(C)C [Docetaxel],3.54
8,CC(C)Cn1cnc2c(N)nc3ccccc3c21 [Imiquimod],0.967
9,CC(=O)N1CCN(CCOc2ccc(C3CCN(C4=Nn5c(nnc5C(F)(F)F)CC4)CC3)cc2)CC1,1.54
10,CC1(C)CC(=O)c2c(C(F)(F)F)nn(-c3ccc(C(N)=O)c(N[C@H]4CC[C@H](OC(=O)CN)CC4)c3)c2C1,3.85
11,Cc1cc(CN2CCN(c3c(Br)cnc4nc(-c5ccc(N6CCN(C)CC6)cc5)[nH]c34)CC2)no1,1.51
12,O=C(NC(NC(=S)Nc1ccc(F)c([N+](=O)[O-])c1)C(Cl)(Cl)Cl)C(c1ccccc1)c1ccccc1 (centres undefined),1.02
13,CC(C)CC(N)=O [Isovaleramide],1.41
14,CC(C(=O)O)c1ccc2c(c1)CC(=O)c1ccccc1S2 (centres undefined) [Zaltoprofen],1.08
15,O=C1CN(/N=C/c2ccc(-c3ccc([N+](=O)[O-])cc3)o2)C(=O)N1 [Dantrolene sodium hemiheptahydrate],0.731
16,Cc1cnc(Nc2ccc(N3CCN(C)CC3)cc2)nc1Nc1cccc(S(=O)(=O)NC(C)(C)C)c1,3.77
17,Clc1ccc(COC(Cn2ccnc2)c2ccc(Cl)cc2Cl)cc1 (centres undefined) [Econazole],1.06
18,CC(C)NC(=N)NC(=N)Nc1ccc(Cl)cc1 [Proguanil],1.21
19,NC(=O)N[C@@H](CCC(=O)O)C(=O)O [Carglumic Acid],1.22
